Source: the supplement of paper PMC12532568

What was measured:
[1] = tested on: Danio rerio larvae Tg(actc1b:ZsGreen-LC3), 3 dpf; experiment: LC3 puncta relative area vs vehicle, without NH4Cl (log2 fold change); higher = more autophagosomes; conditions: 10 µM; treatment time 16 h; NH4Cl: none
Method: (§1)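 Transgenic Tg(actc1b:ZsGreen-map1lc3) zebrafish larvae (2 dpf) were treated for 16 h with Tocris library compounds at 10 µM (n = 12 larvae per compound). Skeletal-muscle LC3 puncta area relative to body area was measured by high-content confocal imaging before and after 4 h of 100 mM NH4Cl (autophagic flux), normalised to vehicle (DMSO), and reported as log2 fold change.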

[2] = tested on: Danio rerio larvae Tg(actc1b:ZsGreen-LC3), 3 dpf; experiment: LC3 puncta relative area vs vehicle, with NH4Cl (autophagic flux) (log2 fold change); higher = more autophagy; conditions: 10 µM; treatment time 16 h; NH4Cl: + 100 mM, 4 h
Method: as §1

Row | Structure (SMILES) | LC3 puncta (log2) [1] | LC3 puncta (log2) [2]
1 | O=[N+]([O-])c1cccc2cn[nH]c12 [7-Nitroindazole] | 0.16 | 
2 | COc1cc(C(=O)OCCCN2CCCN(CCCOC(=O)c3cc(OC)c(OC)c(OC)c3)CC2)cc(OC)c1OC [Dilazep] |  | 0.426
